# From PubChem BioAssay AID1159580 (chemical genetic matrix, 2015)
# “And” between values parts separate entries of the source, which are not always exact repeats. Equal values may be shown once. Among all 5,500 compounds or so, about 2,000 (36%) were called active. Another 18% or so got no clear call; they are omitted. Some of the results follow. Values without a mark were called inactive. Cut-off read from the data, not from the text of the source: active = normalized growth mostly below about 0.91 (no sharp cut-off); inconclusive = no clear call, values can overlap the other calls; inactive = mostly above about 0.92.
# Experiment: chemical genetic growth profiling, strain panel (AID 1159580);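 note: tested at 20 µM; growth read once vehicle control cultures reached saturation at 30 °C; 1 = growth at the plate median or of vehicle wells; lower values mean less growth of the strain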
# Details: S. cerevisiae deletion strains, growth OD
smiles,measurement,setting,value
CCOc1ccc(C(=O)c2cc(O)c(OC)c(OC)c2O)cc1,normalized growth,"locus YAL021C, strain ccr4, active compounds read low",1
same,normalized growth,"locus YAL026C, strain drs2, active compounds read low",0.941
same,normalized growth,"locus YAL030W, strain snc1, active compounds read low",0.993
same,normalized growth,"locus YBL061C, strain skt5, active compounds read low",0.998
same,normalized growth,"locus YBR009C, strain hhf1, active compounds read low",0.938
same,normalized growth,"locus YBR021W, strain FUR4, active compounds read low",1.06
same,normalized growth,"locus YBR023C, strain chs3, active compounds read low",0.997
same,normalized growth,"locus YBR171W, strain sec66, active compounds read low",0.981
same,normalized growth,"locus YBR229C, strain ROT2, active compounds read low",1.01
same,normalized growth,"locus YBR231C, strain swc5, active compounds read low",0.987
same,normalized growth,"locus YBR279W, strain paf1, active compounds read low",1
same,normalized growth,"locus YCL011C, strain gbp2, active compounds read low",0.998
same,normalized growth,"locus YCL016C, strain dcc1, active compounds read low",1
same,normalized growth,"locus YCL029C, strain bik1, active compounds read low",1.01
same,normalized growth,"locus YCL061C, strain MRC1, active compounds read low",1
same,normalized growth,"locus YCL069W, strain vba3, active compounds read low",0.997
same,normalized growth,"locus YCR088W, strain abp1, active compounds read low",0.997
same,normalized growth,"locus YDL005C, strain med2, active compounds read low",1.01
same,normalized growth,"locus YDL035C, strain GPR1, active compounds read low",1.02
same,normalized growth,"locus YDL040C, strain nat1, active compounds read low",1.01
same,normalized growth,"locus YDL074C, strain BRE1, active compounds read low",1.11
same,normalized growth,"locus YDL101C, strain DUN1, active compounds read low",1.01
same,normalized growth,"locus YDL134C, strain PPH21, active compounds read low",1.01
same,normalized growth,"locus YDL185W, strain tfp1, active compounds read low",1.01
same,normalized growth,"locus YDL192W, strain arf1, active compounds read low",0.957
same,normalized growth,"locus YDR001C, strain nth1, active compounds read low",0.999
same,normalized growth,"locus YDR069C, strain doa4, active compounds read low",0.969
same,normalized growth,"locus YDR101C, strain arx1, active compounds read low",1
same,normalized growth,"locus YDR137W, strain rgp1, active compounds read low",0.79 (active)
same,normalized growth,"locus YDR150W, strain NUM1, active compounds read low",1.01
same,normalized growth,"locus YDR159W, strain sac3, active compounds read low",0.97
same,normalized growth,"locus YDR162C, strain NBP2, active compounds read low",0.983
same,normalized growth,"locus YDR195W, strain ref2",1.05
same,normalized growth,"locus YDR297W, strain sur2, active compounds read low",0.995
same,normalized growth,"locus YDR318W, strain mcm21, active compounds read low",0.99
same,normalized growth,"locus YDR334W, strain swr1, active compounds read low",0.987
same,normalized growth,"locus YDR335W, strain msn5, active compounds read low",0.999
same,normalized growth,"locus YDR388W, active compounds read low",1.02
same,normalized growth,"locus YDR392W, strain spt3, active compounds read low",0.455 (active)
same,normalized growth,"locus YDR502C, strain sam2, active compounds read low",1.02
same,normalized growth,"locus YEL003W, strain gim4, active compounds read low",0.986
same,normalized growth,"locus YEL037C, strain rad23, active compounds read low",0.99
same,normalized growth,"locus YEL061C, strain CIN8 (second series), active compounds read low",0.992
same,normalized growth,"locus YER015W, strain faa2, active compounds read low",0.999
same,normalized growth,"locus YER016W, strain bim1, active compounds read low",0.995
same,normalized growth,"locus YER110C, active compounds read low",1.03
same,normalized growth,"locus YER111C, strain swi4, active compounds read low",0.989
same,normalized growth,"locus YER155C, strain BEM2 (second series), active compounds read low",0.734 (active)
same,normalized growth,"locus YER155C, strain BEM2, active compounds read low",0.995
same,normalized growth,"locus YER167W, strain BCK2, active compounds read low",1
same,normalized growth,"locus YFR010W, strain ubp6, active compounds read low",0.98
same,normalized growth,"locus YGL078C, strain dbp3, active compounds read low",1.03
same,normalized growth,"locus YGL086W, strain mad1, active compounds read low",0.964
same,normalized growth,"locus YGL167C, strain pmr1, active compounds read low",1
same,normalized growth,"locus YGL173C, strain kem1, active compounds read low",0.988
same,normalized growth,"locus YGL227W, strain vid30, active compounds read low",1.01
same,normalized growth,"locus YGL240W, strain doc1, active compounds read low",0.985
same,normalized growth,"locus YGL248W, strain PDE1, active compounds read low",1.04
same,normalized growth,"locus YGL253W, strain hxk2, active compounds read low",1.01
same,normalized growth,"locus YGR135W, strain pre9, active compounds read low",1.01
same,normalized growth,"locus YGR252W, strain gcn5, active compounds read low",1.03
same,normalized growth,"locus YHR013C, strain ard1, active compounds read low",0.985
same,normalized growth,"locus YHR027C, strain rpn1, active compounds read low",0.991
same,normalized growth,"locus YHR030C, strain SLT2, active compounds read low",1 and 0.941
same,normalized growth,"locus YHR079C, strain IRE1 (second series), active compounds read low",1.03
same,normalized growth,"locus YHR079C, strain IRE1, active compounds read low",0.938
same,normalized growth,"locus YHR094C, strain hxt1, active compounds read low",1.01
same,normalized growth,"locus YHR129C, strain ARP1, active compounds read low",1.03
same,normalized growth,"locus YHR142W, strain chs7, active compounds read low",0.931
same,normalized growth,"locus YHR200W, strain rpn10, active compounds read low",1.02
same,normalized growth,"locus YIL066C, strain RNR3, active compounds read low",1.03
same,normalized growth,"locus YIL073C, strain SPO22, active compounds read low",1.01
same,normalized growth,"locus YIL125W, strain kgd1, active compounds read low",0.995
same,normalized growth,"locus YIR030C, strain dcg1, active compounds read low",1.01
same,normalized growth,"locus YJL092W, strain hpr5, active compounds read low",1
same,normalized growth,"locus YJL095W, strain BCK1 (second series), active compounds read low",0.938
same,normalized growth,"locus YJL095W, strain BCK1, active compounds read low",1.05 and 0.949
same,normalized growth,"locus YJL115W, strain asf1, active compounds read low",1
same,normalized growth,"locus YJL129C, strain trk1, active compounds read low",0.955
same,normalized growth,"locus YJL134W, strain LCB3, active compounds read low",0.994
same,normalized growth,"locus YJL154C, strain vps35, active compounds read low",1
same,normalized growth,"locus YJL164C, strain tpk1, active compounds read low",0.969
same,normalized growth,"locus YJL166W, strain qcr8, active compounds read low",0.974
same,normalized growth,"locus YJL168C, strain set2, active compounds read low",1.01
same,normalized growth,"locus YJL187C, strain SWE1 (second series), active compounds read low",1.03
same,normalized growth,"locus YJL187C, strain SWE1, active compounds read low",0.991
same,normalized growth,"locus YJR043C, strain POL32, active compounds read low",1.06
same,normalized growth,"locus YJR066W, strain TOR1, active compounds read low",0.882
same,normalized growth,"locus YJR075W, strain HOC1, active compounds read low",1
same,normalized growth,"locus YKL009W, strain mrt4, active compounds read low",1.02
same,normalized growth,"locus YKL068W, active compounds read low",0.988
same,normalized growth,"locus YKL085W, strain MDH1 (second series), active compounds read low",0.985
same,normalized growth,"locus YKL085W, strain MDH1, active compounds read low",0.985
same,normalized growth,"locus YKL160W, strain elf1, active compounds read low",0.966
same,normalized growth,"locus YKL190W, strain CNB1, active compounds read low",1.01
same,normalized growth,"locus YKR001C, strain vps1, active compounds read low",0.959
same,normalized growth,"locus YKR026C, strain gcn3, active compounds read low",0.997
same,normalized growth,"locus YKR091W, strain srl3, active compounds read low",0.999
same,normalized growth,"locus YLL001W, strain dnm1, active compounds read low",0.989
same,normalized growth,"locus YLL026W, active compounds read low",1.01
same,normalized growth,"locus YLL041C, strain sdh2, active compounds read low",1
same,normalized growth,"locus YLR027C, strain aat2, active compounds read low",0.99
same,normalized growth,"locus YLR039C, strain RIC1, active compounds read low",0.871
same,normalized growth,"locus YLR058C, strain SHM2, active compounds read low",1.03
same,normalized growth,"locus YLR102C, strain apc9, active compounds read low",1.01
same,normalized growth,"locus YLR113W, strain HOG1, active compounds read low",0.844 (active)
same,normalized growth,"locus YLR221C, strain rsa3, active compounds read low",0.984
same,normalized growth,"locus YLR258W, strain gsy2, active compounds read low",0.989
same,normalized growth,"locus YLR262C, strain YPT6 (second series), active compounds read low",0.341 (active)
same,normalized growth,"locus YLR262C, strain YPT6, active compounds read low",0.625
same,normalized growth,"locus YLR268W, strain sec22, active compounds read low",0.974
same,normalized growth,"locus YLR320W, strain mms22, active compounds read low",0.852 (active)
same,normalized growth,"locus YLR330W, strain CHS5, active compounds read low",1
same,normalized growth,"locus YLR342W, strain FKS1 (second series), active compounds read low",0.952
same,normalized growth,"locus YLR342W, strain FKS1, active compounds read low",0.995
same,normalized growth,"locus YLR357W, strain rsc2, active compounds read low",1.02
same,normalized growth,"locus YLR370C, strain arc18, active compounds read low",0.994
same,normalized growth,"locus YLR371W, strain rom2, active compounds read low",0.963
same,normalized growth,"locus YLR384C, strain iki3, active compounds read low",0.999
same,normalized growth,"locus YLR418C, strain cdc73, active compounds read low",1.04
same,normalized growth,"locus YML016C, strain PPZ1, active compounds read low",1.01
same,normalized growth,"locus YML032C, strain rad52, active compounds read low",1.03
same,normalized growth,"locus YML120C, strain ndi1, active compounds read low",0.986
same,normalized growth,"locus YML124C, strain tub3, active compounds read low",1.01
same,normalized growth,"locus YMR058W, strain fet3, active compounds read low",0.981
same,normalized growth,"locus YMR078C, strain ctf18, active compounds read low",1.03
same,normalized growth,"locus YMR125W, strain sto1, active compounds read low",1.01
same,normalized growth,"locus YMR129W, active compounds read low",1
same,normalized growth,"locus YMR205C, strain PFK2, active compounds read low",0.932
same,normalized growth,"locus YMR223W, strain ubp8, active compounds read low",0.981
same,normalized growth,"locus YMR231W, strain pep5, active compounds read low",0.999
same,normalized growth,"locus YMR263W, strain SAP30, active compounds read low",0.997
same,normalized growth,"locus YMR307W, strain GAS1, active compounds read low",0.929
same,normalized growth,"locus YNL067W, strain RPL9B, active compounds read low",1
same,normalized growth,"locus YNL071W, strain lat1, active compounds read low",0.626 (active)
same,normalized growth,"locus YNL183C, strain NPR1, active compounds read low",0.906
same,normalized growth,"locus YNL209W, strain ssb2, active compounds read low",0.992
same,normalized growth,"locus YNL233W, strain BNI4, active compounds read low",1
same,normalized growth,"locus YNL248C, strain rpa49, active compounds read low",1
same,normalized growth,"locus YNL250W, strain rad50, active compounds read low",1.06
same,normalized growth,"locus YNL271C, strain bni1, active compounds read low",1.01
same,normalized growth,"locus YNL298W, strain CLA4, active compounds read low",1.04
same,normalized growth,"locus YNL307C, strain MCK1, active compounds read low",0.858 (active)
same,normalized growth,"locus YNL322C, strain KRE1 (second series), active compounds read low",0.989
same,normalized growth,"locus YNR049C, strain mso1, active compounds read low",1
same,normalized growth,"locus YNR052C, strain pop2, active compounds read low",1.02
same,normalized growth,"locus YOL006C, strain TOP1, active compounds read low",1.18
same,normalized growth,"locus YOL012C, strain htz1",1.11
same,normalized growth,"locus YOL147C, strain pex11, active compounds read low",1.01
same,normalized growth,"locus YOR001W, strain rrp6, active compounds read low",0.992
same,normalized growth,"locus YOR061W, strain CKA2, active compounds read low",1.01
same,normalized growth,"locus YOR069W, strain VPS5, active compounds read low",1
same,normalized growth,"locus YOR070C, strain gyp1, active compounds read low",0.981
same,normalized growth,"locus YOR080W, strain dia2, active compounds read low",1.01
same,normalized growth,"locus YOR083W, strain WHI5, active compounds read low",0.977
same,normalized growth,"locus YOR106W, strain vam3, active compounds read low",0.9
same,normalized growth,"locus YOR136W, strain idh2, active compounds read low",1.01
same,normalized growth,"locus YOR144C, strain elg1, active compounds read low",1.01
same,normalized growth,"locus YOR184W, strain ser1, active compounds read low",1.01
same,normalized growth,"locus YOR231W, strain MKK1, active compounds read low",0.948
same,normalized growth,"locus YOR265W, strain rbl2, active compounds read low",0.988
same,normalized growth,"locus YOR270C, strain vph1, active compounds read low",0.903
same,normalized growth,"locus YOR290C, strain snf2, active compounds read low",0.979
same,normalized growth,"locus YOR316C, strain cot1, active compounds read low",1.03
same,normalized growth,"locus YPL051W, strain arl3, active compounds read low",0.891 (active)
same,normalized growth,"locus YPL078C, strain atp4, active compounds read low",0.994
same,normalized growth,"locus YPL106C, strain sse1, active compounds read low",1.04
same,normalized growth,"locus YPL240C, strain hsp82, active compounds read low",0.991
same,normalized growth,"locus YPL241C, strain CIN2, active compounds read low",1.01
same,normalized growth,"locus YPL256C, strain CLN2, active compounds read low",0.934
same,normalized growth,"locus YPR119W, strain clb2, active compounds read low",1.02
same,normalized growth,"locus YPR141C, strain kar3, active compounds read low",1
same,normalized growth,"locus YPR163C, strain tif3, active compounds read low",0.953
same,normalized growth,"locus YPR167C, strain met16, active compounds read low",1.02
same,normalized growth,"strain wtn01, active compounds read low",0.992
